Test results as given in PubChem BioAssay (NCI).
“And” between values parts separate entries of the source, which are not always exact repeats. Identical values can stand only once. The panel holds about 83,000 compounds, 20% with a hit somewhere; the sample as a whole holds those more often.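 Single-concentration screen, 48 h exposure, 96-well plates. Endpoint: percent growth. Below 10 = active.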

Key:
Assay in all cases: NCI-60 one-dose screen, 48 h (100 = growth as untreated, 0 = no growth, -100 = all killed)
Conditions in all cases: 10 µM unless noted
[1] = test system: RPMI-8226 leukemia
[2] = test system: OVCAR-8 ovarian
[3] = test system: OVCAR-5 ovarian
[4] = test system: OVCAR-4 ovarian
[5] = test system: SK-OV-3 ovarian
[6] = test system: IGROV1 ovarian
[7] = test system: OVCAR-3 ovarian
[8] = test system: HS 578T breast
[9] = test system: NCI/ADR-RES ovarian
[10] = test system: T-47D breast
[11] = test system: BT-549 breast
[12] = test system: MDA-MB-435 melanoma
[13] = test system: SW-620 colon
[14] = test system: MCF7 breast
[15] = test system: HCT-116 colon
[16] = test system: HCC-2998 colon
[17] = test system: KM12 colon
[18] = test system: SR leukemia

Measured: growth

COc1ccc(-c2ncnc3c2ncn3C/C=C/CCl)cc1
inactive: [1] 52.1% and 67.4% | [2] 67.2% and 69.5% | [3] 114% and 105% | [4] 53.3% and 56.7% | [5] 111% and 109% | [6] 93.8% and 82.9% | [7] 77.6% and 99% | [8] 131% and 111% | [9] 76.9% and 86.3% | [10] 67.9% and 92.5% | [11] 53.8% and 87.2% | [12] 57.8% and 81.6% | [13] 61.1% and 74.7% | [14] 40.2% and 55.6% | [15] 46.6% and 76.8% | [16] 91.2% and 95.4% | [17] 85.4% and 102%

Fc1ccccc1Nc1n[nH]c(=S)s1
inactive: [1] 110% | [2] 103% | [3] 99.2% | [4] 122% | [5] 110% | [6] 126% | [7] 107% | [9] 115% | [10] 103% | [12] 117% | [13] 105% | [14] 105% | [15] 98% | [16] 110% | [17] 104%

Cc1cccc(/C=C\C(=O)c2ccccc2)c1
inactive: [1] 26% | [2] 93.9% and 101% | [3] 104% and 103% | [4] 93.3% and 113% | [5] 101% | [7] 98.8% and 101% | [8] 112% and 104% | [9] 97% and 101% | [10] 93.8% and 93.5% | [11] 90.5% | [12] 98.4% and 88.5% | [13] 84.6% and 62.2% | [14] 43.4% and 82.6% | [15] 56.9% | [16] 97% and 103% | [17] 85.6% and 62.7%

O=C(N/N=C/c1ccccc1)N/N=C/c1ccccc1
inactive: [18] 93.8% and 106% | [2] 103% and 107% | [3] 109% and 105% | [5] 106% and 111% | [6] 99.9% and 106% | [7] 120% | [8] 118% and 91.7% | [9] 114% and 106% | [10] 114% and 106% | [12] 104% and 98.6% | [13] 106% and 96% | [14] 99.1% and 102% | [15] 107% | [16] 101% and 96.3% | [17] 99.8% and 102%

CC12CCC(CC1)C(C)(C)O2
inactive: [1] 103% | [2] 111% | [3] 94.3% | [4] 113% | [5] 104% | [6] 103% | [7] 121% | [8] 102% | [9] 108% | [10] 97.9% | [11] 98.9% | [12] 100% | [13] 104% | [14] 98.7% | [15] 112% | [16] 107% | [17] 109%

Cc1ccc(S(=O)(=O)Nc2ccc3cc([N+](=O)[O-])ccc3c2[N+](=O)[O-])cc1
inactive: [1] 51.6% and 38.2% | [2] 81.3% and 96.4% | [3] 96.9% and 106% | [4] 81.4% and 106% | [5] 78% and 103% | [6] 75.1% and 88.1% | [7] 46% and 98.9% | [8] 77.3% and 94.7% | [9] 79.5% and 105% | [10] 65.1% and 98.3% | [11] 92.3% and 95.5% | [12] 63.3% and 91.7% | [13] 91.9% and 93.4% | [14] 89.7% and 97.2% | [15] 83.8% and 80.7% | [16] 73.9% and 95.8% | [17] 73.5% and 91.6%
